{
  "source": "PubChem BioAssay (NCI)",
  "note": "Compounds without any hit were thinned out: in the full panel of roughly 83,000, 20% have a hit.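 Interpretation: 100, growth as untreated; towards 0, rising growth inhibition; 0, no net growth; 0 to -100, cell death. Compounds scoring below 10 were considered active.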 A number with no mark means an inactive call. The source made the active and inactive calls.",
  "data": [
    {"test_system": "SK-MEL-5 melanoma", "assay": "NCI-60 one-dose screen, 48 h (100 = growth as untreated, 0 = no growth, -100 = all killed)", "conditions": "10 µM unless noted", "values": [
      {"smiles": "CCS(=O)(=O)Nc1cccc(Nc2c3cccc(C)c3nc3c(C)cccc23)c1OC", "growth": "17.4%"},
      {"smiles": "Cc1nn(-c2ccccc2)c2nc3c(nc12)C1=NCCN1C(c1ccc(Cl)cc1)N3", "note": "(centres undefined)", "growth": "65.6%"},
      {"smiles": "O=C(Nc1cccc(C2=NCCN2)c1)c1ccc(N=Nc2ccc(C(=O)Nc3cccc(C4=NCCN4)c3)cc2)cc1", "growth": "80.4%"},
      {"smiles": "COC(=O)[C@@H](Cc1c[nH]c2ccccc12)NC(=O)/C=C/c1ccccc1", "growth": "31.4%"},
      {"smiles": "CCOC(=O)C(CCCCC(NC(C)=O)(C(=O)OCC)C(=O)OCC)(NC(C)=O)C(=O)OCC", "growth": "104%"},
      {"smiles": "COc1ccc(-c2cc(-c3cc4ccccc4oc3=O)n(-c3ccccc3)n2)cc1", "growth": "94.5%"},
      {"smiles": "CC(C)N(C(=S)SSC(=S)N(C(C)C)C(C)C)C(C)C", "growth": "109%"},
      {"smiles": "CCOC(OCC)c1cnc2nc(NC(C)=O)[nH]c(=O)c2n1", "growth": "104%"},
      {"smiles": "CC(C)(C)c1cc(C[P+](c2ccccc2)(c2ccccc2)c2ccccc2)cc(C(C)(C)C)c1O", "growth": "-96.9% (active)"},
      {"smiles": "N#Cc1ccc(-c2ccc(-c3cccs3)o2)cc1F", "growth": "84.4%"},
      {"smiles": "CCN(C(=O)CCl)C(C)(C)C(SSSC(c1ccc(Cl)cc1)C(C)(C)N(CC)C(=O)CCl)c1ccc(Cl)cc1", "note": "(centres undefined)", "growth": "73.5%"},
      {"smiles": "N=C(N)c1ccc(-c2ccc(-c3ccco3)o2)cc1F", "growth": "-93.6% (active)"},
      {"smiles": "COc1ccc(/C=C/c2nc(NCCCN(C)C)c3ccccc3n2)cc1", "growth": "32.3%"},
      {"smiles": "COc1cc2c(cc1OC)-c1cc(OC)c(OC)cc1C(CN(C)C)C2", "note": "(centres undefined)", "growth": "73.4% [100 µM]"}
    ]}
  ]
}
